Screens (PubChem BioAssay)
Most compounds without a hit are left out; they make up all but 2.8% or so of the library.
KKLEB tox – cytotoxicity in KKLEB CF airway cells, primary screen, cytotoxicity control for CF NF-kB inhibitor project, cell-based, uHTS, fluorescence assay plates; hit rate 0.36% among 360,000; activity change (cytotoxicity), % at 5 µM; KKLEB CF airway cells viability, ATPlite luminescence, overnight; active compounds read low; cells stimulated with P. aeruginosa culture filtrate;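 active means corrected activity change at or below -50% at 5 µM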
CF NFkB block – inhibitors of PAF-induced NF-kB signaling, primary screen, cell-based, GFP fluorescence, uHTS | KKLEB NF-kB-GFP reporter, GFP fluorescence overnight | inhibition, % at 5 µM | hit rate 0.86% among 360,000 | AID 588850, 2011;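 active means at least 50% inhibition at 5 µM, scaled per plate between neutral and stimulator controls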;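 further: PAF is a Pseudomonas aeruginosa culture filtrate used as stimulus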
Shn3 inh set2 – reduction of Shn3 3'UTR firefly luciferase signal, primary screen, Schnurri-3 inhibitor project, cell-based, Clone20 osteoblasts, set 2; Clone20 osteoblast Shn3 3'UTR firefly luciferase, 24 h; hit rate 0.52% among 360,000; inhibition, % at 12.5 µM; AID 588674, 2011;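 active means mean inhibition of at least 75% with every replicate also reaching 75%; inconclusive means mean inhibition at least 75% but some replicate below; inactive means mean inhibition below 75%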
Peg3 prom inh – Peg3 promoter-driven luciferase inhibitors, primary screen, cell-based, HeLa, luciferase luminescence. HeLa PEG-Prom luciferase reporter, overnight. inhibition, % at 20 µM. hit rate 1.7% among 360,000. AID 588405, 2011;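 active means inhibition of at least 50% at 20 µM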
HIF-2a inh – HIF-2a reporter inhibitors, primary screen, luminescence, 786-0 RCC cells; inhibition, % at 18.8 µM; 786-0 RCC cells HIF-2a reporter, luciferase luminescence, overnight; hit rate 0.72% among 360,000;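 active means inhibition of the luminescence signal of 40% or more relative to plate controls, in a single-dose primary screen at 18.75 µM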
TRPM1 prom inh – inhibitors of MITF-dependent TRPM1 promoter reporter, primary screen, cell-based, SK-MEL-5, single point, luciferase; SK-MEL-5 TRPM1 promoter luciferase, 24 h; inhibition, % at 12.5 µM; hit rate 0.83% among 330,000; AID 488899, 2010;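 active means mean inhibition across replicates of 60% or more, whatever share of single replicates reaches that level; inconclusive means some that reach 60%, reason not given; inactive means mean inhibition across replicates below 60%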
Each line names hits and unclear results; the compound was inactive in the other large screens.

COc1ccccc1NCC(O)Cn1c2ccccc2c2ccccc21 (stereo not given)	none
CN(C)c1ccc(/C=C(\C#N)C(=O)Nc2nc3c(s2)CCN(Cc2ccccc2)C3)cc1	none
Cc1cccc(CN2CCC(Oc3ccc(C(=O)N4CCCC4)cc3)CC2)n1	none
O=C(O)COc1ccccc1/C=C1\C(=O)Nc2ccc(Br)cc21	none
Cc1sc2nc(CN(C(=O)NC3CCCCC3)C3CCCCC3)[nH]c(=O)c2c1C	Peg3 prom inh 50
Cc1cc2c(cc1C)C(=O)C(Br)=C(N)C2=O	TRPM1 prom inh 62
O=C(/C=C/c1ccccc1)CCN1CCOCC1	Peg3 prom inh 92.1
O=C(Cn1c(C(F)(F)F)nc2ccccc21)N=Nc1c(O)[nH]c2ccc(Br)cc12	none
N=c1c(C(=O)NC2CCCCC2)cc2c(=O)n3ccccc3nc2n1Cc1ccc(F)cc1	none
CC[C@H](C)[C@@H](CNC)NC[C@@H](Cc1ccc(O)cc1)NCC(C)(C)C	none
Cc1ccc(C)c(N2CCN(C(=S)Nc3ccc4nc(N5CCN(C)CC5)cc(C)c4c3)CC2)c1	TRPM1 prom inh 85
O=C(CSc1n[nH]c(-c2ccccn2)n1)Nc1ccc(F)cc1	none
COc1cc(C2C3=C(Nc4ncnn42)c2ccccc2CC3)cc(OC)c1OC (stereo not given)	KKLEB tox -52, TRPM1 prom inh inconclusive
O=C(/C=C/c1cn(CC(O)CN2CCCCC2)c2ccccc12)c1cccs1 (stereo not given)	Peg3 prom inh 73
c1ccc(-c2ncc3c(ccc4ccccc43)n2)cc1	KKLEB tox -54
O=C(c1ccc(S(=O)(=O)Cc2ccccc2Cl)c([N+](=O)[O-])c1)N1CCN(c2ccccn2)CC1	TRPM1 prom inh 74
CO/N=C/C1CCN(c2ncc(C(F)(F)F)cc2Cl)C1=O (stereo not given)	none
NC1=C(Br)C(=O)c2ccccc2C1=O	TRPM1 prom inh 71
Cc1ccc(-n2c(N)c(C(=O)Nc3ccccc3F)sc2=S)cc1C	none
CC(=O)Nc1ccc(NC(=O)COc2ccc(-c3ccc(C#N)cc3)cc2)cc1	none
COCCN(CC(=O)Nc1cccc(C)c1C)C(=O)c1oc2c(Cl)cccc2c1C	Peg3 prom inh 52
Cc1ccccc1CN1CC2=C(CCN(Cc3ccccc3)C2=O)N2CCN=C12	Shn3 inh set2 81 (no result: TRPM1 prom inh)
CO[C@@]12[C@@H]3N[C@@H]3CN1C1=C(C(=O)C(N)=C(C)C1=O)[C@@H]2COC(N)=O	Peg3 prom inh 60
CCC(C)c1ccc(NC(=S)NC2CCN(Cc3ccccc3)CC2)cc1 (stereo not given)	Peg3 prom inh 77
COc1ccc(/C=C/C(=O)C(C(N)=O)=C2SCCS2)cc1	none
COc1cc(OC)nc(Nc2nc(C(N)CCc3ccccc3)cs2)n1 (stereo not given)	none (no result: TRPM1 prom inh)
CCOC(=S)SCC(=O)Nc1nc(-c2ccccc2)cs1	none
CCCC(=O)NC(c1ccc2c(c1)OCO2)c1cc(Cl)c2cccnc2c1O (stereo not given)	Shn3 inh set2 87.4, Peg3 prom inh 54.5
Cc1cc(C(=O)CSc2nnnn2C)c(C)n1CCc1ccc(F)cc1	none
NC1=CC(=O)C(=O)c2ccccc21	CF NFkB block 68, Peg3 prom inh 55, TRPM1 prom inh 97
c1ccc2c(c1)oc1c(Nc3ccc(CN4CCOCC4)cc3)ncnc12	Peg3 prom inh 79
CCC1CCCCN1C(=O)c1ccc(OC2CCN(C(=O)CCOC)CC2)cc1 (stereo not given)	none
Cc1nc2ccccc2c(N)c1C(=O)/C=C/c1ccccc1	Peg3 prom inh 72
Oc1ccc(N=Nc2n[nH]c(-c3ccc(Cl)cc3)n2)cc1	Peg3 prom inh 78
CC1C(c2ccccc2)N(C)C(c2ccccc2)C(C)C1(O)C#Cc1ccccc1 (stereo not given)	Peg3 prom inh 61.6
O=C1/C(=C\c2cc([N+](=O)[O-])ccc2O)SC(=S)N1Cc1ccc(Cl)cc1	Peg3 prom inh 97.5
Cc1ccc(-c2nn(CC(=O)NN3CCOCC3)c(=O)c3ccccc23)cc1	none (no result: TRPM1 prom inh)
